Experiments:
Experiment in all cases: DAPPL (digital affinity profiling via proximity ligation, sequencing); 10 mM Tris-HCl pH 7.5, 50 mM NaCl, 1 mM DTT, 4% glycerol, room temperature, 30 min; GST-TFs on glutathione beads, 16-mer random dsDNA library, 0.1% formaldehyde crosslink after washing; high values mean tight binding
FLI1 = target: T1, FLI1 (Homo sapiens, UniProt Q01543 1-452); conditions: protein: recombinant; tags: N-terminal GST; dsDNA, one strand shown
T1 sequence: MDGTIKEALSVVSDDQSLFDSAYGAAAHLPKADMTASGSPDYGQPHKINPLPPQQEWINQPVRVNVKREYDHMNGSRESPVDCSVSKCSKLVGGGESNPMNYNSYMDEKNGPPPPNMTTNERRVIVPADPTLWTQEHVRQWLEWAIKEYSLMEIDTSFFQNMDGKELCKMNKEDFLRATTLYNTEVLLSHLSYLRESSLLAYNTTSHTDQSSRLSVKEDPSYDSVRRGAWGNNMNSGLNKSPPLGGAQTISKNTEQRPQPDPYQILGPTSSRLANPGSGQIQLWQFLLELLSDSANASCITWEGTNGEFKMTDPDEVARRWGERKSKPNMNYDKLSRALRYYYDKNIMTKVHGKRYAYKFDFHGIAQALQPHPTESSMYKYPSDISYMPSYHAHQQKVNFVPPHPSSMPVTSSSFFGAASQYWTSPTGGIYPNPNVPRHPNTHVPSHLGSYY
Summary of the method: (§1)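 Human transcription factors carrying a GST fusion were produced in yeast, bound to glutathione beads, tagged with DNA barcodes and pooled together with a tag-only sample. Each pool was held with 200 nmole of a random double-stranded 16-mer DNA library in Tris/NaCl/DTT/glycerol buffer for 30 min at room temperature, then washed, crosslinked in 0.1% formaldehyde, proximity-ligated with BsaI/T4 ligase (1 h, 37 °C), PCR-amplified and sequenced on an Illumina NextSeq500. Binding signal is the read frequency of each hexamer for a given factor divided by its frequency in the tag-only sample.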

ELK1 = target: T2, ELK1 (Homo sapiens, UniProt P19419 1-428); conditions: protein: recombinant; tags: N-terminal GST; dsDNA, one strand shown
T2 sequence: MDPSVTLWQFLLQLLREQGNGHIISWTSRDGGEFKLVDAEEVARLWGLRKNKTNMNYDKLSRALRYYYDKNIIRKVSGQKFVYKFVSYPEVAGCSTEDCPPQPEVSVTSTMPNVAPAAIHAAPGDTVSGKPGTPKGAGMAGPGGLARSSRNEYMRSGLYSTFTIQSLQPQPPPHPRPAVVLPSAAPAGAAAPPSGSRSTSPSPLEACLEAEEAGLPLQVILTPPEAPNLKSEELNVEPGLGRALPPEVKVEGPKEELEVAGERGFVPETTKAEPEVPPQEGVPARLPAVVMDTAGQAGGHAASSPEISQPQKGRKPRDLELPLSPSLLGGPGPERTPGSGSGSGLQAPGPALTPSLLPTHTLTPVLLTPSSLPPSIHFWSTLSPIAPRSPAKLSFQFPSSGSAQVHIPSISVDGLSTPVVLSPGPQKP
Summary of the method: as §1

GABPA = target: T3, GABPA (Homo sapiens, UniProt Q06546 1-454); conditions: protein: recombinant; tags: N-terminal GST; dsDNA, one strand shown
T3 sequence: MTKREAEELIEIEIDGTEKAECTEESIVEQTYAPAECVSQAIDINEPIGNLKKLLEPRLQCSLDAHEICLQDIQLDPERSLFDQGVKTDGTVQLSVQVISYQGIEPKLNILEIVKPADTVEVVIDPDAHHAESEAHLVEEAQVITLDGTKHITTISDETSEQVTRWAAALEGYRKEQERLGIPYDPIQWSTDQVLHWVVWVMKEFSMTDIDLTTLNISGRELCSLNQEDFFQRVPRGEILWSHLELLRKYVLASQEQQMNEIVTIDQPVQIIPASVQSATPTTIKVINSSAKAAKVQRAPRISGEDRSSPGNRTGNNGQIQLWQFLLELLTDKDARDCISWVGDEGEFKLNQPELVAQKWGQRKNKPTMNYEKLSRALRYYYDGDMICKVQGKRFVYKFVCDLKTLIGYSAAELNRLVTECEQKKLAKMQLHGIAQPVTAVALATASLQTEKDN
Summary of the method: as §1

ERG = target: T4, ERG (Homo sapiens, UniProt P11308 1-479); conditions: protein: recombinant; tags: N-terminal GST; dsDNA, one strand shown
T4 sequence: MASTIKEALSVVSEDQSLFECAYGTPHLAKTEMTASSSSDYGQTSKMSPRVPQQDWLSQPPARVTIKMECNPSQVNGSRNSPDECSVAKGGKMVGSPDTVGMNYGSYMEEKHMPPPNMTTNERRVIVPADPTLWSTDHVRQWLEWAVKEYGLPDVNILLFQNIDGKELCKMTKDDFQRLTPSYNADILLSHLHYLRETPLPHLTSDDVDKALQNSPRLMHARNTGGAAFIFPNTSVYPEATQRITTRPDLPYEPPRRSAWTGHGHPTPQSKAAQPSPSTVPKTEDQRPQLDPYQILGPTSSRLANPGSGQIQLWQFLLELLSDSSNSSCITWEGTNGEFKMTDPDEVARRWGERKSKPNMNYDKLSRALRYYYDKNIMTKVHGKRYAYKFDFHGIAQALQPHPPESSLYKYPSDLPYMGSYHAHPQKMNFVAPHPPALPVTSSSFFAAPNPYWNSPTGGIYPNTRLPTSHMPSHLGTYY
Summary of the method: as §1

ELF1 = ELF1 (Homo sapiens, UniProt P32519 1-619); conditions: protein: recombinant; tags: N-terminal GST; dsDNA, one strand shown
Summary of the method: as §1

EHF = target: T5, EHF (Homo sapiens, UniProt Q9NZC4 1-300); conditions: protein: recombinant; tags: N-terminal GST; dsDNA, one strand shown
T5 sequence: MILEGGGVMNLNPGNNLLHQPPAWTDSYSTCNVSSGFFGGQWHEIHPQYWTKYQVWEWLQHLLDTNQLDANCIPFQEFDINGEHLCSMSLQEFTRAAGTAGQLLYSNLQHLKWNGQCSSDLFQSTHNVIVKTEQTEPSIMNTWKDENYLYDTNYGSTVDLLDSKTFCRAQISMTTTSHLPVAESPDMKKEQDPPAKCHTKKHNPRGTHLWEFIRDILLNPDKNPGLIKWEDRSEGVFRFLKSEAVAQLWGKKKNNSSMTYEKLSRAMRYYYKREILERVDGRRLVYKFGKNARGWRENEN
Summary of the method: as §1

ELK3 = target: T6, ELK3 (Homo sapiens, UniProt P41970 1-407); conditions: protein: recombinant; tags: N-terminal GST; dsDNA, one strand shown
T6 sequence: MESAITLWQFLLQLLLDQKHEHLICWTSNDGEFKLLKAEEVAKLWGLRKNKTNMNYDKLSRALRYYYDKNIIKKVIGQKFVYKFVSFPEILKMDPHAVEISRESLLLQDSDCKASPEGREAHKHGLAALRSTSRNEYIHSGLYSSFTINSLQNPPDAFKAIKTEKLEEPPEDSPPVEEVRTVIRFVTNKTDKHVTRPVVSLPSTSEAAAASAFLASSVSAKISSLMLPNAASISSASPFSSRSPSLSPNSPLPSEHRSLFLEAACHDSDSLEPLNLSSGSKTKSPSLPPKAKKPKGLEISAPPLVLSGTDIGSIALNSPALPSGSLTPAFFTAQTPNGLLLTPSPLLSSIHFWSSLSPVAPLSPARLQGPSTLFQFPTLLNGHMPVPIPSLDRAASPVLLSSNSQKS
Summary of the method: as §1

FEV = target: T7, FEV (Homo sapiens, UniProt Q99581 1-238); conditions: protein: recombinant; tags: N-terminal GST; dsDNA, one strand shown
T7 sequence: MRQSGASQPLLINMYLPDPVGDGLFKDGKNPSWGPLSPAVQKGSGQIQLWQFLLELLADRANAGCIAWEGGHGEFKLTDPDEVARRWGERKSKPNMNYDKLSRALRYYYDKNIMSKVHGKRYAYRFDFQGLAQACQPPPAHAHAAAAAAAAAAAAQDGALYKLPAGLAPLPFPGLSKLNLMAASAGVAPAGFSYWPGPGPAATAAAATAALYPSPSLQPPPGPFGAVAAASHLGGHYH
Summary of the method: as §1

ETV5 = ETV5 (Homo sapiens, UniProt P41161 1-510); conditions: protein: recombinant; tags: N-terminal GST; dsDNA, one strand shown
Summary of the method: as §1

HSF1 = HSF1 (Homo sapiens, UniProt Q00613 1-529); conditions: protein: recombinant; tags: N-terminal GST; chain copies: 3; dsDNA, one strand shown
Summary of the method: as §1

SPIC = target: T8, SPIC (Homo sapiens, UniProt Q8N5J4 1-248); conditions: protein: recombinant; tags: N-terminal GST; dsDNA, one strand shown
T8 sequence: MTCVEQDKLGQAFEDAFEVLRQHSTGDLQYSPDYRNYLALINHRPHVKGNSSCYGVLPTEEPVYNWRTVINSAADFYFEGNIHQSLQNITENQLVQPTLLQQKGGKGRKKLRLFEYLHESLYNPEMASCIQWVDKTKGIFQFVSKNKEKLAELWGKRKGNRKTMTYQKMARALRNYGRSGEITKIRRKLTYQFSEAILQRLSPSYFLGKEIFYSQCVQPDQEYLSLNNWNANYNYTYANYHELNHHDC
Summary of the method: as §1

ELF4 = ELF4 (Homo sapiens, UniProt Q99607 1-663); conditions: protein: recombinant; tags: N-terminal GST; dsDNA, one strand shown
Summary of the method: as §1

ELK4 = target: T9, ELK4 (Homo sapiens, UniProt P28324-2 1-405); conditions: protein: recombinant; tags: N-terminal GST; dsDNA, one strand shown
T9 sequence: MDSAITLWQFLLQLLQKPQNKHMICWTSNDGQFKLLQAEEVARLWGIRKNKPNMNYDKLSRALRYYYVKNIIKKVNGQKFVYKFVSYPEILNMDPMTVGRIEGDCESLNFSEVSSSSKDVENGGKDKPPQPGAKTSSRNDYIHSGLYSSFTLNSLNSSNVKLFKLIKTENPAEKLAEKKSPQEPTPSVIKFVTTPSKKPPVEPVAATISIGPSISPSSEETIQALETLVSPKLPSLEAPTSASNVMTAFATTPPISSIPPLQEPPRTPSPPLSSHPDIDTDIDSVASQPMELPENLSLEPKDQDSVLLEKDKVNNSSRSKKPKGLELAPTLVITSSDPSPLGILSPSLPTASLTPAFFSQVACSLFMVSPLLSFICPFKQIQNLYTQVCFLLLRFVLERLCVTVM
Summary of the method: as §1

ETV2 = target: T10, ETV2 (Homo sapiens, UniProt O00321 1-342); conditions: protein: recombinant; tags: N-terminal GST; dsDNA, one strand shown
T10 sequence: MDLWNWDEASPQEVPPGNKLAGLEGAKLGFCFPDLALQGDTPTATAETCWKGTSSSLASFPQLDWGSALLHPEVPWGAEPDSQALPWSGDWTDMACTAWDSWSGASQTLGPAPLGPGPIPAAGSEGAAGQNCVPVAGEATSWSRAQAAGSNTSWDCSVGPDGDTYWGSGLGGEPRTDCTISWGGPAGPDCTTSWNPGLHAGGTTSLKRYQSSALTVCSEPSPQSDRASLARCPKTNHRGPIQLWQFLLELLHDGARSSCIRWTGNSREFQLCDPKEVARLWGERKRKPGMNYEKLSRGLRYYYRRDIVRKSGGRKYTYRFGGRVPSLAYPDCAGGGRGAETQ
Summary of the method: as §1

ELF3 = target: T11, ELF3 (Homo sapiens, UniProt P78545 1-371); conditions: protein: recombinant; tags: N-terminal GST; dsDNA, one strand shown
T11 sequence: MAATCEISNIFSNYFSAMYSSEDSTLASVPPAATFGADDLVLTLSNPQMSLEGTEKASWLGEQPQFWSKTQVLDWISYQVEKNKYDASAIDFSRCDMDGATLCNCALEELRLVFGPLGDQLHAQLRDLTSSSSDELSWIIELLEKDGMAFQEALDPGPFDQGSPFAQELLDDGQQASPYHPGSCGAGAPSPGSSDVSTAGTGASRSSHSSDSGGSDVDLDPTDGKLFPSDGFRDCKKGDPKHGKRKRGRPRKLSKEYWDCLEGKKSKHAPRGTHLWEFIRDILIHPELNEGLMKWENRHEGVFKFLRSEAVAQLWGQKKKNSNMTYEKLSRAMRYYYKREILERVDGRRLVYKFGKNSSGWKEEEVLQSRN
Summary of the method: as §1

ETV1 = ETV1 (Homo sapiens, UniProt P50549 1-477); conditions: protein: recombinant; tags: N-terminal GST; dsDNA, one strand shown
Summary of the method: as §1

SPI1 = SPI1 (Homo sapiens, UniProt P17947 1-270); conditions: protein: recombinant; tags: N-terminal GST; dsDNA, one strand shown
Summary of the method: as §1

SPIB = SPIB (Homo sapiens, UniProt Q01892 1-262); conditions: protein: recombinant; tags: N-terminal GST; dsDNA, one strand shown
Summary of the method: as §1

CRX = CRX (Homo sapiens, UniProt O43186 1-299); conditions: protein: recombinant; tags: N-terminal GST; dsDNA, one strand shown
Summary of the method: as §1

Chain of ELF1 (P32519 whole entry): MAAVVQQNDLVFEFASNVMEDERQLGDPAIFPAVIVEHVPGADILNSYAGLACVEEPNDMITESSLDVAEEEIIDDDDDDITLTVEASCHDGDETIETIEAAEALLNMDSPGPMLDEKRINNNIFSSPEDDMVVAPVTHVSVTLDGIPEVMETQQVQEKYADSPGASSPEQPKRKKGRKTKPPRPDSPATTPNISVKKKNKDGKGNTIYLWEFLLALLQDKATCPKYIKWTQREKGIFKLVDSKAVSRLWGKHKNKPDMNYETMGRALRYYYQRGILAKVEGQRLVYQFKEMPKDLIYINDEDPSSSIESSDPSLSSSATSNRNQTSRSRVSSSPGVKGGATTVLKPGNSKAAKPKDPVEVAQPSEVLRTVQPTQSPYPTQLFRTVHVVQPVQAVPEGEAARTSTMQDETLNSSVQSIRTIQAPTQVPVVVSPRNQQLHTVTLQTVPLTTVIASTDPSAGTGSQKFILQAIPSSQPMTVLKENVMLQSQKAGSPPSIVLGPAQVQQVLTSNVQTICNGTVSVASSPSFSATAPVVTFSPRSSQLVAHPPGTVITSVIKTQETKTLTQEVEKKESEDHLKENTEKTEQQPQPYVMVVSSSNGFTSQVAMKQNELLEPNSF
Chain of ETV1 (P50549 whole entry): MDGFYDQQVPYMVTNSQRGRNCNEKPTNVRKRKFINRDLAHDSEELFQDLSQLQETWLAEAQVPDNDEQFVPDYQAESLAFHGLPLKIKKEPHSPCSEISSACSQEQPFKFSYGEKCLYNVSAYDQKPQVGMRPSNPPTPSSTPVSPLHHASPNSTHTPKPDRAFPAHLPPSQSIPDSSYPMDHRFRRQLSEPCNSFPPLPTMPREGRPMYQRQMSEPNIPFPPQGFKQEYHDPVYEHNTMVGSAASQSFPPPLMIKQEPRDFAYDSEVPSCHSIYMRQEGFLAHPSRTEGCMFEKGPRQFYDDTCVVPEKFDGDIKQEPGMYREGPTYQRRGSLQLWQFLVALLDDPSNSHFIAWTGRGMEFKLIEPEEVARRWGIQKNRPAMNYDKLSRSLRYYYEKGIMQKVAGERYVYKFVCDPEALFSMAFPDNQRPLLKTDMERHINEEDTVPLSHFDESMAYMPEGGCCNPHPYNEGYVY
Chain of ETV5 (P41161 whole entry): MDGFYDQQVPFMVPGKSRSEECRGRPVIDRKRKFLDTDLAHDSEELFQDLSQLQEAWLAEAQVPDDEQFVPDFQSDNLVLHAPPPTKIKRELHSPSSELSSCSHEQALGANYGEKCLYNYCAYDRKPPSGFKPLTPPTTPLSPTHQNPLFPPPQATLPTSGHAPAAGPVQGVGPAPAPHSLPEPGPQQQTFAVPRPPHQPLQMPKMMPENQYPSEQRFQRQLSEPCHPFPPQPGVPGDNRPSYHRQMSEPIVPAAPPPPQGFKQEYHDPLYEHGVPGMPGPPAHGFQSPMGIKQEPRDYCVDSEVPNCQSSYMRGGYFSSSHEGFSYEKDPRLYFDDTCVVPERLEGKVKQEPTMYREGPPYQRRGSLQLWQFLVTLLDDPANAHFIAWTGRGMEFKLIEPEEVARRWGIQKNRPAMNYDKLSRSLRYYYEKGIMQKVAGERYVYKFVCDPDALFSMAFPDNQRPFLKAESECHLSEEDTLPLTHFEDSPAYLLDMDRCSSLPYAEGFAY
Chain of ELF4 (Q99607 whole entry): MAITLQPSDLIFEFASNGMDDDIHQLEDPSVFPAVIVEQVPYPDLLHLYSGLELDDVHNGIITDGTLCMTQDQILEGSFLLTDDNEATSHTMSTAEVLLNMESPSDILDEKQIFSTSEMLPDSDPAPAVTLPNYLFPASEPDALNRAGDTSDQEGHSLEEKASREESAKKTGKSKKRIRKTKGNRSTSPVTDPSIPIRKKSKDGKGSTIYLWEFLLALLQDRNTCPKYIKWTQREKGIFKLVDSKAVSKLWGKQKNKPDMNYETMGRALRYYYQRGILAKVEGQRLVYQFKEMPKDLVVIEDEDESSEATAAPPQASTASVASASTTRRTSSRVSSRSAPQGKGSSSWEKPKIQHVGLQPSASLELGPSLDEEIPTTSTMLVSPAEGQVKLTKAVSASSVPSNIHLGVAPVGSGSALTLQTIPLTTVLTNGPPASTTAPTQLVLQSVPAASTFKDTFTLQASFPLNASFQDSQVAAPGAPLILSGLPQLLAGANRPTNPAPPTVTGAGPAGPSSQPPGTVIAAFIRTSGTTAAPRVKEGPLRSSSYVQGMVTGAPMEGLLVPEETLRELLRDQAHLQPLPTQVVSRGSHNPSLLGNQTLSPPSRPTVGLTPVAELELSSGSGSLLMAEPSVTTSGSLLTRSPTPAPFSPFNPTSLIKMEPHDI
Chain of HSF1 (Q00613 whole entry): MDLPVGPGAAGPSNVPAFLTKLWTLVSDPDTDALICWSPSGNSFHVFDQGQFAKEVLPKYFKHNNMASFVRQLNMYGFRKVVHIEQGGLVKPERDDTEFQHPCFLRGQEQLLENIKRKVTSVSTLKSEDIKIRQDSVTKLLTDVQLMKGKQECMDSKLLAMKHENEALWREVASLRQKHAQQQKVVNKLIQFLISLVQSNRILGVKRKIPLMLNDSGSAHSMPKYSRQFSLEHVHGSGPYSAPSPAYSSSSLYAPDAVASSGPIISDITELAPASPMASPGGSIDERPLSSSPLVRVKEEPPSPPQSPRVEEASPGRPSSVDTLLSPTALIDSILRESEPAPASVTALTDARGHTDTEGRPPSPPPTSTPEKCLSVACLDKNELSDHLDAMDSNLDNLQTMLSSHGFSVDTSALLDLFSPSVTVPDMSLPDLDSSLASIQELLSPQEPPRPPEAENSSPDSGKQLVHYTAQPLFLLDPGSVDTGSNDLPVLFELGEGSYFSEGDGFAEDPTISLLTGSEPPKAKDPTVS
Chain of SPIB (Q01892 whole entry): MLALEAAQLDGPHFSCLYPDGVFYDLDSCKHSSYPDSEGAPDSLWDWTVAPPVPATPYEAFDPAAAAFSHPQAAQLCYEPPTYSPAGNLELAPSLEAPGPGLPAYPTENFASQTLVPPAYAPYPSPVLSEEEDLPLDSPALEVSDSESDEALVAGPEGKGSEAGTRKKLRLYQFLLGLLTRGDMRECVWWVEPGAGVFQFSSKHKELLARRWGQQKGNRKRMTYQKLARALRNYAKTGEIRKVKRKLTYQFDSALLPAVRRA
Chain of CRX (O43186 whole entry): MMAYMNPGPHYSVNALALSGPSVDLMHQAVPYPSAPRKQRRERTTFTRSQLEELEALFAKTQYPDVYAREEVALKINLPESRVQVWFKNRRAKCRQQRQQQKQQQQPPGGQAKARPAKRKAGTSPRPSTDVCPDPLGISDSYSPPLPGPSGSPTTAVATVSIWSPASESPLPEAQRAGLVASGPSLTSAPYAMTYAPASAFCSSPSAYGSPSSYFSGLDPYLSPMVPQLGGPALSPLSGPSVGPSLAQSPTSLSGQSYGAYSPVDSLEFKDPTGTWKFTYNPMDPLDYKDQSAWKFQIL

Sequence	binding signal (FLI1)	binding signal (ELK1)	binding signal (GABPA)	binding signal (ERG)	binding signal (ELF1)	binding signal (EHF)	binding signal (ELK3)	binding signal (FEV)	binding signal (ETV5)	binding signal (HSF1)	binding signal (SPIC)	binding signal (ELF4)	binding signal (ELK4)	binding signal (ETV2)	binding signal (ELF3)	binding signal (ETV1)	binding signal (SPI1)	binding signal (SPIB)	binding signal (CRX)
CACCGA	1.01 fold enrichment (6-mer frequency, TF over GST control)	1.01 fold enrichment (6-mer frequency, TF over GST control)	1.08 fold enrichment (6-mer frequency, TF over GST control)	1.08 fold enrichment (6-mer frequency, TF over GST control)	1.11 fold enrichment (6-mer frequency, TF over GST control)	1.08 fold enrichment (6-mer frequency, TF over GST control)	1 fold enrichment (6-mer frequency, TF over GST control)	1.1 fold enrichment (6-mer frequency, TF over GST control)	1.1 fold enrichment (6-mer frequency, TF over GST control)	1.06 fold enrichment (6-mer frequency, TF over GST control)	1.05 fold enrichment (6-mer frequency, TF over GST control)	1.08 fold enrichment (6-mer frequency, TF over GST control)	1.13 fold enrichment (6-mer frequency, TF over GST control)	1.1 fold enrichment (6-mer frequency, TF over GST control)	1.04 fold enrichment (6-mer frequency, TF over GST control)	1.1 fold enrichment (6-mer frequency, TF over GST control)			
TTAGCG	1.05 fold enrichment (6-mer frequency, TF over GST control)	1.04 fold enrichment (6-mer frequency, TF over GST control)	1.03 fold enrichment (6-mer frequency, TF over GST control)	1.05 fold enrichment (6-mer frequency, TF over GST control)	1.09 fold enrichment (6-mer frequency, TF over GST control)	1.06 fold enrichment (6-mer frequency, TF over GST control)			1 fold enrichment (6-mer frequency, TF over GST control)	1.49 fold enrichment (6-mer frequency, TF over GST control)	1.03 fold enrichment (6-mer frequency, TF over GST control)	1.14 fold enrichment (6-mer frequency, TF over GST control)	1.05 fold enrichment (6-mer frequency, TF over GST control)	1.14 fold enrichment (6-mer frequency, TF over GST control)		1.07 fold enrichment (6-mer frequency, TF over GST control)	1 fold enrichment (6-mer frequency, TF over GST control)	1.13 fold enrichment (6-mer frequency, TF over GST control)	2.24 fold enrichment (6-mer frequency, TF over GST control)
